# Bioassay records: PubChem, Broad Institute
# A selection follows.
# aSyn 5UTR act: Activators via SNCA 5'UTR binding, MLPCN; alpha-synuclein 5'UTR reporter, activators screen; activity score, % (tested at 7.5 µM), hits read low; actives 7.1% (n = 300,000); in the data active = activity score below about -60%
# An asterisk follows results filed as active.
SMILES,aSyn 5UTR act
CCOc1ccc(NC(=O)NC(=O)N(C)S(=O)(=O)c2ccc(C)cc2)cc1,-82*
Cc1cc(NC(=S)NC(=O)CC(C)C)ccc1Br,-155*
CCc1ccc2[nH]c(C(=O)Nc3ccc4c(c3)OCO4)cc2c1,-94*
CN(C)c1ccc(/C=N/NC(=S)NCc2ccccc2)cc1,-85*
COc1ccccc1C(=O)Nc1nnc(-c2ccco2)s1,-168*
O=C(Nc1ccccc1)c1ccc(CSc2ncccn2)cc1,-95*
CCOc1ccc(NC(=O)COc2ccccc2)c([N+](=O)[O-])c1,-218*
Cn1cc(Cl)c(C(=O)Nc2nccs2)n1,-72*
N#Cc1ccc(-c2cccs2)nc1SCc1cccnc1,90
Cc1ccc(C(=O)c2coc3ccc(O)cc23)cc1,-64*
CCn1c(C)nc2cc(C(=O)NNC(=S)Nc3ccccc3OC)ccc21,-74*
Cn1c(O)c(N=Nc2ccc(F)cc2)c2ccccc21,-62*
O=C(Nc1ccc2[nH]ccc2c1)c1cccs1,-105*
O=C(CNC(=O)c1ccco1)Nc1ccc(Br)cc1,-142*
COc1ccc(-n2nc(N)c(C(N)=O)n2)cc1,-68*
C(=N\n1cnnc1)/c1ccc(OCc2cccc3ccccc23)cc1,-110*
CC(=O)c1ccc(OCc2cc(C(=O)N3CCC(Oc4ccccc4C)CC3)no2)cc1,-182*
COCCNC(=O)c1ccc(-c2csc(C)n2)cc1,-64*
O=C(/C=C/Nc1cccc(C(F)(F)F)c1)c1ccc(Oc2ncccn2)cc1,-94*
CC(C)c1[nH]nc2c1C(c1ccco1)C(C#N)=C(N)O2 (stereo not drawn),-133*
C=CCNC(=O)c1sc(-c2ccccc2)nc1C,-67*
C/C(=N\Nc1cccc([N+](=O)[O-])c1)c1cc2ccccc2o1,-166*
COCC(C)n1c(C)cc(C(=O)CSc2nnnn2-c2ccc(O)cc2)c1C (stereo not drawn),-82*
CNC(=S)Nc1ccc(-c2nc3ccc(C)cc3s2)cc1,-91*
Cc1ccc(C(=O)Nc2cccc(C(=O)N3CCN(C)CC3)c2)cc1,-98*
SMILES,aSyn 5UTR act
Cc1nc2oc3ccc(F)cc3c(=O)c2cc1C(=O)NC(C)(C)C,-76*
O=C(CSCCO)Nc1ccc(C23CC4CC(CC(C4)C2)C3)cc1,-66*
CC(C)(C)c1ccc(SCCc2ccccn2)cc1,-127*
CCc1c(C(=O)Nc2nnc(C3CC3)s2)csc1C,-119*
C(=N\n1cnnc1)/c1cccc(OCCOc2ccccc2)c1,-65*
CCc1c(C)nc2cc(-c3ccccc3)[nH]n2c1=O,-110*
COc1ccc2c(c1OC)C(=O)N(c1cccc(C(F)(F)F)c1)C2,-192*
Cc1cc2c(C)cc(=O)[nH]c2cc1NC(=O)CCl,-70*
O=C(Nc1ccc2c(c1)OCO2)c1cncc(Br)c1,-191*
Fc1ccccc1CSc1nc2ncc(Br)cc2[nH]1,-127*
CCOC(=O)Cc1csc(NC(=O)/C=C\c2ccccc2Cl)n1,-194*
O=S(=O)(Nc1cc(Sc2cccc3cccnc23)c(O)c2ccccc12)c1ccccc1,-139*
CC(=O)CSc1ccc(-c2nc3ccccc3[nH]2)cn1,-72*
CCOC(=O)c1cc(C(=O)Nc2ccc(C)c(F)c2)nn1C,-224*
Cn1/c(=N\NC(=O)c2ccccc2Cl)sc2ccccc21,-89*
O=C(COc1ccccc1Cl)Nc1ccc2c(c1)OCCO2,-151*
CC1CCC(NC(=O)Cn2cc3c(n2)CCCC3)CC1 (stereo not drawn),-157*
C(=N\Nc1nc(-c2ccccc2)cs1)/c1cccs1,-233*
Cc1cc(C)cc(C(=O)NC(=S)Nc2ccc(-c3cc4ccccc4oc3=O)cc2)c1,97
CC(C)(C)Cc1nc(-c2ccccn2)no1,-99*
Cc1ccsc1/C=N/Nc1ncnc2nc[nH]c12,-90*
Nc1c(C(=O)c2ccccc2)sc2nsc(SCCN3CCCC3)c12,-87*
Clc1ccc(-c2nc3ccncc3[nH]2)cc1,-101*
CCc1ccc(CNC(=O)Cc2ccc(NC(=O)C3=C(C)OCCS3)cc2)cc1,66
Cc1cc2ccccn2c1C(=S)NC(=O)c1ccccc1,-82*
SMILES,aSyn 5UTR act
CN(C)c1cccc(/C=C(\C#N)c2ccccc2)c1,-155*
CCOc1cccc2cc(-c3cn4cc(C)ccc4n3)c(=O)oc12,-83*
COc1ccc(-c2ccc(SCC(=O)Nc3cccc(C(C)=O)c3)nn2)cc1OC,-82*
CCOC(=O)c1cc(C)n(CCc2ccccc2)c1C,-69*
O=C(CNC(=S)NC(=O)c1ccccc1)c1ccccc1,-83*
COc1ccc2c(c1)CCc1c-2nc2ccccc2c1N1CCOCC1,-87*
CSc1ccc(/C=N/Nc2ccc(Cl)c(C(=O)O)c2)cc1,-134*
Cc1cc(NC(=O)CSc2ccc(-c3ccc(Br)cc3)nn2)no1,-67*
COc1ccccc1-c1nnc(Nc2nc3c(OC)cccc3s2)o1,81
Cc1ccc2nc(-c3ccccc3)cn2c1,120
CC(=O)Nc1ccc(Nc2nc(-c3c(C)nc4ccccn34)cs2)cc1,87
COc1cccc(-c2nc3ccc([N+](=O)[O-])cc3o2)c1,-120*
CCOc1ccc(NC(=O)c2ccc3snnc3c2)cc1,-120*
CCC(C)c1ccc(NC(=S)NN2CCOCC2)cc1 (stereo not drawn),-99*
Cc1cc(/C=N/n2cnnc2)c(C)n1-c1ccc(OCc2ccc(Cl)cc2Cl)cc1,113
N=c1oc2cc(O)ccc2cc1C(=O)Nc1ccc(Br)cc1,-172*
CCc1nnc(NC(=O)Nc2ccc(OC)cc2)s1,-162*
CCC1CCCCN1C(=O)c1ccc([N+](=O)[O-])o1 (stereo not drawn),-79*
Cc1cccc(/C=C/C(=O)c2ccc(NC3=NCCCS3)cc2)c1,-220*
N=c1c2c(n(Cc3ccc(Br)cc3)c3c1CCC3)CCCC2,60
Cc1cccc(NC(=O)Nc2ccc(C)c(C)c2)n1,-120*
NNc1nc2ccccc2c(=O)n1Cc1ccccc1,-133*
COc1cc(C2Nc3ccccc3C(=O)N2c2ccc(Cl)cc2)c(Cl)cc1OCC(=O)O (stereo not drawn),-137*
CC(C)(C)c1cc[n+](C2=C([O-])c3ccccc3C(=O)/C2=N\S(=O)(=O)c2cccs2)cc1,69
COc1cc(/C=C/[N+](=O)[O-])ccc1OC(=O)c1cc2ccccc2oc1=O,-102*
SMILES,aSyn 5UTR act
COC(=O)/C=C/c1cnc2ccccc2c1,-92*
Cc1cccc(NC(=S)NNC(=O)c2csc(C(C)C)c2)c1,-211*
CC(=O)Oc1cccc(C(=O)Nc2ccc(NC(=O)c3cccs3)cc2)c1,-106*
C/C(=N\NC(=O)c1cc(-c2cccnc2)nc2ccccc12)c1ccc(O)cc1O,105
Cc1cc(/C=C2\C(=O)NN(c3ccccc3)C2=O)c(C)n1-c1ccccc1O,-132*
Oc1ccc(Br)cc1/C=N/N1CCCCC1,-221*
Cc1ccc(O)c(N/C=C/C(=O)c2ccc(F)cc2)c1,-259*
O=S(=O)(c1ccc2c(c1)C(=NO)c1cc(S(=O)(=O)N3CCCCC3)ccc1-2)N1CCCCC1,96
Oc1ccccc1CNc1ccc(OC(F)(F)F)cc1,-72*
COc1cc(-c2noc(C)c2/C=C/c2ccc(N)cc2)cc(OC)c1OC,104
COc1ccc2sc3c(=O)[nH]c4ccccc4c3c2c1,63
O=C(Nc1ccc2c(c1)OCCO2)c1c(F)cccc1F,-122*
O=C(Nc1nccs1)c1sc2ccccc2c1Cl,53
O=C(/C=C/c1ccc2c(c1)OCCO2)c1ccccc1,-137*
Cc1cc(Br)ccc1OCc1nc(-c2cccnc2)no1,-114*
COc1ccc(NC(=O)CSc2nccn2Cc2ccco2)cc1,-96*
